Inconclusive results are not listed. Where a call stands in place of a potency, no number is given. Activity calls are given as the source filed them. Calls come from the whole dose curve; as a rule, active = well fitted activation curve with a large enough effect in the signal ratio in the repeat runs, with a control signal flat (not every such curve was filed as active); inconclusive = weak or mixed curves; inactive = flat fitted curve, though single readings scatter; the % refers to the signal ratio.
assay: qHTS assay for small molecule activators of the heat shock response signaling pathway (AID 743210); settings: HeLa HSE-bla reporter, beta-lactamase ratio, 5 h; series mostly up to 62.6 µM
Text: U.S. Tox21 Program National Center for Advancing Translational Sciences [NCATS] NIH Chemical Genomics Center [NCGC] U.S. Environmental Protection Agency [EPA] National Institutes of Environmental Health Sciences [NIEHS] National Toxicology Program [NTP] U.S. Food and Drug Administration [FDA] Tox21 Assay Overview: Various chemicals, environmental and physiological stress conditions may lead to the activation of heat shock response/ unfolded protein response (HSR/UPR). There are three heat shock transcription factors (HSFs) (HSF-1, -2, and -4) mediating transcriptional regulation of the human HSR. To identify the compounds that activate HSR signaling, HSE-bla HeLa cell line (Invitrogen, Carlsbad, CA, USA) containing a beta-lactamase reporter gene under the control of the heat shock response elements was used to screen the Tox21 10K compound library.
Tox21 Assay Protocol Summary: The CellSensor HSE-bla HeLa cells (Invitrogen, Carlsbad, CA, USA) were dispensed at 1500 cells/6uL/well into 1536-well black wall/clear bottom plates using a Multidrop combi (Thermo Fisher Scientific, Waltham, MA) dispenser. After the assay plates were incubated at 37 C and 5% CO2 overnight, 23 nL of compounds dissolved in DMSO, positive controls or DMSO only was transferred to the assay plate by a Pintool station (Kalypsys, San Diego, CA). The plates were incubated at 37 C for 5 h. After 1 uL of LiveBLAzerTM B/G FRET substrate was added using a Flying Reagent Dispenser (Beckman Coulter, Indianapolis, IN, USA), the plates were incubated at room temperature for 2.5 h, and fluorescence intensity was measured by an Envision plate reader (PerkinElmer, Shelton, CT).

SMILES | Potency
O=S1(=O)OCCO1 | inactive
N[C@@H](Cc1ccc(Oc2cc(I)c(O)c(I)c2)c(I)c1)C(=O)O | inactive
Cc1ccc(Cl)c(O)c1 | inactive
COc1ccc2c(C(=O)c3ccc(Cl)cc3)c(C)n(CC(=O)O)c2c1 | inactive
CCOC(=O)COc1ccc(Cl)cc1Cl | inactive
BrCc1ccc(Br)cc1 | inactive
C/C(=N\NC(=O)Nc1cc(F)cc(F)c1)c1ncccc1C(=O)O | inactive
CC[C@H](O)C(C[C@H](C)N(C)C)(c1ccccc1)c1ccccc1 | inactive
BrCC1CO1 (stereo not given) | inactive
NC(=O)OCCCc1ccccc1 | inactive
C=C(Cl)CCl | inactive
COc1cc(CC(C)N)cc(OC)c1OC (stereo not given) | inactive
O=P(O)(O)CN(CP(=O)(O)O)CP(=O)(O)O | inactive
CCOc1cc(OP(=S)(OC)OC)nc(CC)n1 | inactive
COc1cc(CCN)cc(OC)c1OC | inactive
CN1C(=O)COc2c(C(=O)NC3CN4CCC3CC4)cc(Cl)cc21 (stereo not given) | inactive
CCCCS(=O)(=O)Cl | inactive
COC1=CC(=O)O[C@@H](/C=C/c2ccccc2)C1 | inactive
CCN(CC)C1CCCCC1 | inactive
N=C(N)[Se] | inactive

SMILES | Potency
CCN(CCO)CCO | inactive
CCOP(=O)(CN(CCO)CCO)OCC | inactive
CC1N=C(N)OC1c1ccccc1 (stereo not given) | inactive
CCC(C(N)=O)N1CCCC1=O (stereo not given) | inactive
CCOP(=S)(OCC)SCCl | inactive
CCCN1CCC[C@@H]2Cc3nc(N)ncc3C[C@H]21 | inactive
O=C(O)C(F)(F)C(F)(F)C(F)(F)C(F)(F)C(F)(F)C(F)(F)F | inactive
CCCOc1nn(C(=O)NS(=O)(=O)c2ccccc2C(=O)OC)c(=O)n1C | inactive
CCCCCCCCSC(=O)Oc1cc(Cl)nnc1-c1ccccc1 | inactive
COc1cccc([C@@]2(O)CCCC[C@@H]2CN(C)C)c1 | inactive
CN(CCO)CCO | inactive
O=C(Cl)C(Cl)(Cl)Cl | inactive
C=CC(=O)OCCN(C)C | inactive
CCCCCCC1CCOC1=O (stereo not given) | inactive
ClC1=C(Cl)C2(Cl)C(CBr)CC1(Cl)C2(Cl)Cl (stereo not given) | inactive
C=C1CC[C@@]2(O)[C@H]3Cc4ccc(O)c5c4[C@@]2(CCN3CC2CC2)[C@H]1O5 | inactive
CNC(=O)NC(O)C(Cl)(Cl)Cl (stereo not given) | inactive
CCC1(c2ccccc2)CCC(=O)NC1=O (stereo not given) | inactive
CC[C@@H](CO)NC(=O)[C@@H]1C=C2c3cccc4c3c(cn4C)C[C@H]2N(C)C1 | inactive
Cc1ccc(-c2nc3ccc(C)cn3c2CC(=O)N(C)C)cc1 | inactive

— PubChem BioAssay (Tox21)
